# This is one part of a sample in which hits are shown more often than they occur.
# NPSR antagonist: blocks cAMP signaling of the human neuropeptide S receptor; Q6W5P4; CHO-NPSR cells, cAMP TR-FRET, antagonist mode; Potency, µM (highest dose often 38.3 µM), hits mostly inhibitors; 1% of 220,000 active; note: nearly all actives have a fitted effect of over 50% in size
# PTHR1 agonist: PTHR1 (human) receptor agonism; Q03431; HEK293 GP2 PTHR1 cells, GloSensor cAMP luminescence, 1 h; Potency, µM (highest dose often 115 µM), actives largely listed as activators; 0.075% of 410,000 active; AID 743266; note: nearly all actives have a fitted effect of over 55% in size
#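 HEK-293-derived GP2 cells expressing PTHR1 and a GloSensor cAMP reporter, 3,000/well, plated overnight, given luciferin plus IBMX (each 0.5 mM as added) for 1 h at 37 °C, then compound for 1 h at 37 °C. Luminescence was read after 15 min at room temperature.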
# TCR act: T cell receptor activation; primary human leukocytes, anti-CD3, IL-2 HTRF, 48 h; Potency, µM (top dose mostly 9.22 µM), hits mostly activators; 330,000 tested, under 10 active; AID 504894
#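 Using a-CD3 beads without co-stimulation, primary human leukocytes were exposed to compounds for 48 hr. An HTRF IL-2 kit measured the cytokine, with europium-to-d2 energy transfer producing emission at 665nm upon 320nm excitation.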
# RXFP1 agonist: activates the human relaxin receptor RXFP1 | Q9HBX9 | HEK293T-RXFP1 cAMP TR-FRET, 30 min; response scale: percent of porcine relaxin response, buffer zero | Potency, µM (top dose mostly 57.5 µM), actives largely listed as activators | 0.3% of 370,000 active; note: nearly all actives have a fitted effect of over 60% in size
# Target sequence (Q9HBX9 whole entry, looked up): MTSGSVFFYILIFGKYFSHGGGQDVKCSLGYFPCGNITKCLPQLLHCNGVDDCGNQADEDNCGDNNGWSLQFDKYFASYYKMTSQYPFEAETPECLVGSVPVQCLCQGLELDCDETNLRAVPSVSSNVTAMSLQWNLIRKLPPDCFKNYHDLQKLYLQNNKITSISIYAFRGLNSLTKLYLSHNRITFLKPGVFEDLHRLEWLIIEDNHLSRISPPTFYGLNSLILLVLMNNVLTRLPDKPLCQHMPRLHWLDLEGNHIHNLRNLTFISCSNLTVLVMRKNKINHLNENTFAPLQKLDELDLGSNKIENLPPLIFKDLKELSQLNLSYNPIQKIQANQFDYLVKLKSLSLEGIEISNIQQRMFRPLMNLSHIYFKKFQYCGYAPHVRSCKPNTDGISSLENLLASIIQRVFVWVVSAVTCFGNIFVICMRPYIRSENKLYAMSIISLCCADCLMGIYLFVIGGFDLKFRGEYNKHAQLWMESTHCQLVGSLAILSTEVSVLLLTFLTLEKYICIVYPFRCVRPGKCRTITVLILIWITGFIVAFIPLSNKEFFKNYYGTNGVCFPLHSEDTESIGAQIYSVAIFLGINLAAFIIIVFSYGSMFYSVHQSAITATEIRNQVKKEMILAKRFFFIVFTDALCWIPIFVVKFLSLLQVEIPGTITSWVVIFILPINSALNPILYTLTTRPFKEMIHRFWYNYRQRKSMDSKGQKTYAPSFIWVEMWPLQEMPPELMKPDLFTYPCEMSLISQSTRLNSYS
#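 Agonist response is measured as cAMP accumulation in an RXFP1-transfected HEK293T line under PDE4 inhibition. Values are scaled between buffer-only and 29 nM porcine relaxin, and EC50s come from standard Hill equation fits.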
# RXFP1 antagonist: RXFP1 (human) relaxin receptor antagonism | 0.59% of 350,000 active | activity change, negative = inhibition, % at 57.5 µM | HEK293-RXFP1, relaxin-stimulated cAMP HTRF, 30 min; hits give low values | Q9HBX9 | AID 1259400;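 active = activity change of -60% or lower, but not beyond a set lower limit; inconclusive = change between -60% and -40%, or beyond the set limit; inactive = change above -40%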
# TSHR antag: antagonists of human thyroid stimulating hormone receptor | P16473 | TSHR-expressing cells, TSH-stimulated cAMP HTRF, 2 h; hits give low values | activity change, negative = inhibition, % at 11.5 µM | 0.2% of 330,000 active;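 active = activity change below a set negative limit, meaning inhibition stronger than a set level, cut at about -70% in these data; inconclusive = activity change between two set negative limits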
#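 Antagonism was scored as loss of TSH-driven cAMP in TSHR cells, stimulated with 4nM TSH (EC80) for 2 hours at 37 deg C and detected by homogeneous HTRF competition immunoassay.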
# Numbers stand for hits; i = inactive; ? = inconclusive; nt = not tested or not shown. Unless noted, calls come from the whole dose curve; as a rule, active = well fitted curve in the direction sought with a large enough effect; inconclusive = small, poorly fitted or top-dose-only effect, or another doubt; inactive = no such curve, though single readings can be large; an effect the other way counts as inactive or inconclusive.
SMILES,NPSR antagonist,PTHR1 agonist,TCR act,RXFP1 agonist,RXFP1 antagonist,TSHR antag
O=S1(=O)C=C(Sc2nc3ccccc3s2)c2ccccc21,10µM,i,i,i,?,?
CC(C)N(Cc1ccccc1)c1ncnc2c1nnn2C,nt,i,nt,i,i,nt
CN1\C(=C/C=C/C=C/C=[N+](C)C)C(C)(C)c2ccccc21,10µM,i,i,i,i,i
CCC(=O)Nc1ccc(C(=O)Cn2ncc(Cl)c(Cl)c2=O)cc1,?,i,i,i,i,i
O=C(CCCCn1c(=S)[nH]c2ccsc2c1=O)NCc1ccco1,i,i,nt,i,-81.1,i
CCS(=O)(=O)c1oc(-c2ccc(F)cc2)nc1S(=O)(=O)c1ccc(Br)cc1,nt,i,nt,i,-102,nt
O=C(c1cc(-c2ccc(Br)cc2)n[nH]1)N1CCN(S(=O)(=O)c2ccc(Br)s2)CC1,nt,i,nt,i,i,nt
O=C1c2sc3nc4ccccc4n3c2C(=O)N1c1ccccc1Cl,10µM,i,i,i,i,i
Cc1ccc(Oc2ccc3c(c2)C(=O)N(c2ccc(S(=O)(=O)Nc4nccs4)cc2)C3=O)cc1,?,i,i,i,-106.7,i
COc1ccccc1CNC(=O)CCc1c(C)nn(-c2ccc(N3CCOCC3)nn2)c1C,nt,i,nt,i,nt,nt
O=C(c1cccs1)N1CCc2c([nH]c3ccccc23)C1c1ccc(Cl)cc1 (centres undefined),10µM,i,i,i,i,i
Nc1nc(N)c(-c2cccc(C(F)(F)F)c2)c(Cc2cccc(C(F)(F)F)c2)n1,nt,i,i,nt,-93,nt
CCOC(=O)c1c(S(=O)(=O)N2CCCC(C(=O)Nc3cccc(Cl)c3)C2)c(C)n(C)c1C (centres undefined),nt,i,nt,i,i,nt
CO[C@@]1(NC(=O)CSC[C@@H](N)C(=O)O)C(=O)N2C(C(=O)O)=C(CSc3nnnn3C)CS[C@@H]21,nt,nt,nt,nt,i,nt
O=C1/C(=C\c2cc([N+](=O)[O-])ccc2O)SC(=S)N1Cc1ccc(Cl)cc1,nt,i,i,i,i,-83
Cc1ccc(CNS(=O)(=O)c2ccc(CN3C(=O)c4cccnc4C3=O)s2)o1,nt,i,i,?,i,-89
Cc1cc(-c2ccc(C(C)C)c(S(=O)(=O)Nc3cc(C)on3)c2)on1,nt,i,i,i,-65,i
CCN(CC)CCCNC(=O)Cn1c(-c2cccs2)cc2cc(Cl)ccc21,nt,?,nt,i,i,nt
Cc1c(N)cccc1C(F)(F)F,nt,nt,nt,nt,i,nt
CCCCS(=O)(=O)c1oc(-c2ccc(F)cc2)nc1S(=O)(=O)c1ccccc1,nt,i,nt,i,-81,nt
CC(NCC(O)COc1ccc2ccccc2c1)c1ccccc1 (centres undefined),nt,i,i,i,-87,i
Cc1ccccc1N1C(=O)c2sc3nc4c(c(=O)n3c2C1=O)CCC4,?,i,i,i,i,i
O=C(Nc1ccccc1F)c1oc2ccccc2c1NC(=O)c1c(F)cccc1F,nt,i,nt,i,nt,nt
O=C(Oc1c(CN2CCOCC2)cc(Cl)c2cccnc12)c1ccccc1Cl,7.9µM,i,i,i,i,i
COC(=O)c1ccc(NC(=O)C(=O)NCC(c2cccnc2)N2CCc3ccccc32)cc1 (centres undefined),nt,i,nt,i,i,nt
SMILES,NPSR antagonist,PTHR1 agonist,TCR act,RXFP1 agonist,RXFP1 antagonist,TSHR antag
CCOC(=O)c1ccc(NC(=O)Cn2ncc(Cl)c(Cl)c2=O)cc1,10µM,i,i,i,i,i
COCCCNc1nc(NCc2ccc(C)cc2)c2cnn(C)c2n1,nt,i,nt,i,i,nt
CC(C)c1ccc(C2C3CSCC=C3C(C#N)=C(N)C2(C#N)C#N)cc1 (centres undefined),10µM,nt,nt,i,nt,i
CC(=O)Nc1nc(C)c(C(C)=O)s1,i,i,i,i,i,i
CCCOc1cccc(C2/C(=C(\O)c3ccc4c(c3)OCCO4)C(=O)C(=O)N2CCCn2ccnc2)c1 (centres undefined),nt,i,i,?,i,i
CCC(CC)NC(=O)c1cccc([N+](=O)[O-])c1C,i,i,i,i,i,i
CCCN(c1c(C)n(C)n(-c2ccccc2)c1=O)S(=O)(=O)c1ccc(C)cc1,nt,i,nt,i,i,nt
Cn1c(=O)c2[nH]c(SCCN3CCCCC3)nc2n(C)c1=S,nt,i,i,nt,i,nt

# Screening results: PubChem BioAssay, National Center for Advancing Translational Sciences (NCATS)
